In PubChem BioAssay (NCI):
About 83,000 compounds went through this panel and 20% of them were active in at least one assay; those are over-represented in the sample as a whole.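 Compound tested at a single concentration for 48 hours in 96-well plates; a percent growth value below 10 was scored as active.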 Calls of active or inactive are those of the source.

Legend:
Experiment in all cases: NCI-60 one-dose screen, 48 h (100 = growth as untreated, 0 = no growth, -100 = all killed)
Settings in all cases: 10 µM unless noted
[1] = system: SR leukemia
[2] = system: RPMI-8226 leukemia
[3] = system: OVCAR-8 ovarian
[4] = system: OVCAR-5 ovarian
[5] = system: OVCAR-4 ovarian
[6] = system: SK-OV-3 ovarian
[7] = system: IGROV1 ovarian
[8] = system: OVCAR-3 ovarian
[9] = system: HS 578T breast
[10] = system: NCI/ADR-RES ovarian
[11] = system: T-47D breast
[12] = system: BT-549 breast
[13] = system: MDA-MB-435 melanoma
[14] = system: SW-620 colon
[15] = system: MCF7 breast
[16] = system: HCT-116 colon
[17] = system: KM12 colon
[18] = system: HCC-2998 colon

Measured: growth

COC[C@H](C)n1c(C2CCOCC2)nc2cnc3cc(-c4c(C)noc4C)c(OC)cc3c21
inactive: [1] 33.5% | [2] 24% | [3] 49.6% | [4] 79.9% | [5] 54.7% | [7] 66.5% | [8] 49.8% | [9] 12.6% | [10] 54.2% | [11] 37.9% | [12] 69.2% | [13] 44.5% | [14] 64.3% | [15] 22.5% | [16] 46.8% | [17] 54%
active: [6] 7.03%

COc1cc2c(cc1-c1c(C)noc1C)ncc1nc(C3CCCCC3)n([C@H](C)COC(F)F)c12
inactive: [1] 17.9% | [2] 18.9% | [3] 42% | [4] 75.1% | [5] 44.8% | [6] 12.5% | [7] 37.8% | [8] 37.3% | [9] 18.9% | [10] 38.2% | [11] 32.8% | [12] 58.7% | [13] 34.1% | [14] 58.7% | [15] 18.3% | [16] 28.4% | [17] 46.3%

CCN(CC)S(=O)(=O)c1ccc(OC)c(NC(=O)c2[nH]c(C)c3c2CCCCC3=O)c1
inactive: [1] 43.4% | [2] 16.7% | [3] 41.1% | [4] 54.1% | [5] 49.5% | [6] 20.4% | [7] 24.8% | [8] 39% | [9] 16.4% | [10] 40.2% | [11] 16.6% | [12] 59.8% | [13] 31.3% | [14] 67% | [15] 19% | [18] 42.3% | [17] 47.9%

O=C1Nc2c(ccc(Cl)c2Cl)/C1=C\c1ccc(C(F)(F)F)cc1
inactive: [1] 104% | [2] 62.8% | [3] 85.1% | [4] 83.9% | [5] 75.1% | [6] 88.2% | [7] 54.1% | [8] 68.2% | [9] 63.9% | [10] 85.8% | [11] 77.2% | [12] 75.2% | [13] 95.4% | [14] 67.1% | [15] 52.1% | [16] 68.2% | [17] 71.2%

CCOC(=O)c1sc(Nc2ccc(Cl)cc2)nc1C
inactive: [1] 11% | [3] 19.8% | [4] 51.6% | [5] 18.2% | [6] 20.3% | [7] 19.3% | [8] 27.4% | [9] 10.1% | [10] 17.5% | [13] 23.1% | [14] 28.2% | [15] 13%
active: [2] 7.4% | [11] 6.67% | [12] -4.09% | [16] 5.31% | [17] -1.62%

Cc1ccc(O)c(N2C(=NCc3ccco3)NS(=O)(=O)c3cnccc32)c1
inactive: [1] 71.3% | [2] 65.7% | [3] 64.5% | [4] 92.4% | [5] 107% | [6] 117% | [7] 94.2% | [8] 96.9% | [9] 113% | [10] 95.2% | [11] 110% | [12] 101% | [13] 91.8% | [14] 111% | [15] 101% | [16] 99% | [17] 112%

COc1ccc(-c2nc(SCC(=O)Nc3ccc(C(=O)/C=C/c4ccc(Cl)cc4)cc3)[nH]c(=O)c2C#N)cc1
inactive: [1] 72.3% | [2] 98.3% | [3] 106% | [4] 109% | [5] 99.8% | [6] 96.2% | [7] 111% | [8] 101% | [9] 81.3% | [10] 102% | [11] 61.8% | [12] 84% | [13] 41.9% | [14] 102% | [15] 41% | [17] 102%
active: [16] 2.43%

COc1cc(-c2nn(-c3ccc(C(=O)O)cc3)cc2C(=O)O)ccc1O
inactive: [1] 32.9% | [2] 88.2% | [3] 73.2% | [4] 110% | [5] 83.8% | [6] 74.3% | [7] 81% | [8] 42.8% | [9] 76.5% | [10] 29.7% | [11] 93.2% | [12] 70.3% | [14] 32.1% | [15] 35.3% | [16] 86.6% | [17] 42.5%
active: [13] -5.36%

COc1ccc(N=Nc2nccs2)c(O)c1
inactive: [1] 11.5% | [2] 21.6% | [3] 20.2% | [4] 87.2% | [5] 22.4% | [6] 52.4% | [7] 25% | [8] 33.1% | [9] 85.3% | [10] 14.4% | [11] 36.5% | [12] 74.1% | [13] 58.7% | [14] 34.4% | [15] 20.4% | [18] 60.8% | [17] 33.3%

O=C1NC(=O)C(c2ccc(Cl)cc2Cl)N1 (centres undefined)
inactive: [1] 92.6% | [2] 109% | [3] 112% | [4] 106% | [5] 113% | [6] 108% | [7] 114% | [8] 112% | [9] 102% | [10] 106% | [11] 111% | [12] 122% | [13] 113% | [14] 106% | [15] 101% | [16] 103% | [17] 104%

O=C(CCN1C(=O)/C(=C/c2ccc(Cl)cc2)SC1=S)NCCCN1CCOCC1
inactive: [1] 102% | [2] 103% | [3] 92.4% | [4] 103% | [5] 102% | [6] 88.2% | [7] 110% | [8] 105% | [9] 90.9% | [10] 98.9% | [11] 90.8% | [12] 106% | [13] 98.9% | [14] 100% | [15] 90.1% | [16] 98.7% | [17] 104%

CCC([N+](=O)[O-])S(=O)(=O)c1ccc(C)cc1 (centres undefined)
inactive: [1] 113% | [2] 106% | [3] 95.3% | [4] 88.2% | [5] 93.6% | [6] 108% | [7] 103% | [8] 150% | [9] 129% | [10] 92.3% | [11] 92.6% | [12] 109% | [13] 113% | [14] 104% | [15] 101% | [18] 64.5% | [17] 136%

O=C1c2cccc3cccc(c23)C(=O)N1CCCCCN1CCN(CCCCCOc2ccc(-c3nc4ccc(N5CCOCC5)cc4[nH]3)cc2)CC1
inactive: [3] 10.6% | [4] 158% | [5] 83.2% | [6] 135% | [7] 44.3% | [8] 105% | [9] 107% | [10] 25.9% | [12] 29.9% | [13] 36.4% | [14] 17.1% | [16] 73% | [17] 20.6%
active: [1] -44.1% | [2] -59% | [11] 0.907% | [15] -25.7%

Cc1cc(C)nc(SC2=C(Nc3cccc(Cl)c3)C(=O)N(Cc3ccccc3)C2=O)n1
inactive: [1] 28.8% [30 µM] | [2] 23.3% [30 µM] | [3] 52.5% [30 µM] | [4] 107% [30 µM] | [5] 61.9% [30 µM] | [6] 113% [30 µM] | [7] 43.3% [30 µM] | [8] 68.6% [30 µM] | [9] 97.8% [30 µM] | [10] 55.5% [30 µM] | [11] 22.2% [30 µM] | [12] 65.5% [30 µM] | [13] 61.4% [30 µM] | [14] 72% [30 µM] | [15] 49.8% [30 µM] | [17] 83.7% [30 µM]

COc1cc2c(cc1-c1c(C)noc1C)ncc1nc(C3CCC(F)(F)CC3)n([C@H](C)COC(F)F)c12
inactive: [1] 22.7% | [2] 18.5% | [3] 44.3% | [4] 82.5% | [5] 48.1% | [6] 10.5% | [7] 40.6% | [8] 39.6% | [9] 13.9% | [10] 40.1% | [11] 46% | [12] 61.9% | [13] 36.8% | [14] 57.3% | [15] 18.7% | [18] 46.4% | [17] 45.4%

Cc1[nH]c(-c2cc(N)ccc2Cl)c2c1C(=O)CCCC2
inactive: [1] 44.8% | [2] 12.7% | [3] 22.2% | [4] 49.3% | [5] 36.4% | [6] 11.7% | [7] 20.6% | [8] 30.4% | [10] 33% | [11] 19.8% | [12] 49.8% | [13] 15.5% | [14] 64.6% | [15] 12.8% | [17] 32.6%
active: [9] 7.36%

NCCNc1nc(Nc2ccc(-c3nc4ccccc4[nH]3)cc2)c2cn[nH]c2n1
inactive: [3] 43.9% | [4] 125% | [5] 88.4% | [6] 111% | [7] 97.6% | [8] 83.9% | [9] 41.8% | [10] 94.9% | [11] 60.8% | [12] 80.2% | [13] 94% | [14] 28.4% | [15] 39.2% | [16] 14.9% | [17] 25.2%
active: [1] -3.8% | [2] -11.7%

COc1cc(/C=C/C(=O)c2cccnc2Nc2ccc(F)cc2)cc(OC)c1OC
inactive: [4] 35.8% | [5] 61.6% | [6] 42% | [7] 91.7% | [8] 16.1% | [9] 24.9% | [11] 61.4% | [12] 39.5% | [13] 28.4% | [14] 21.6% | [16] 13.9% | [17] 24.6%
active: [1] 2.85% | [2] 1.24% | [3] 1.62% | [10] 8.54% | [15] 8.82%
